Experimental data taken from PubChem BioAssay (Tox21).
Results filed as inconclusive are left out. Activity calls are given as the source filed them. Calls come from the whole dose curve; as a rule, active = well fitted curve in the direction sought with a large enough effect in the repeat runs; inconclusive = weak or mixed curves; inactive = no such curve, though single readings can be large; an effect the other way counts as inactive or inconclusive.

How the values were obtained:
[1] = qHTS RealTime-Glo MT Cell Viability Assay in HEK293 cells - 16 hour (AID 1224872); note: nearly all actives have a fitted effect of over 50% in size; note: potency is the fitted concentration of half-maximal effect
Procedure, shortened: (§1)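 Quantitative high-throughput screen of the Tox21 10K library in HEK293: cells and RealTime-Glo reagents plated together, compound added at 5 h, luminescence monitored through 40 h at 37 C.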

[2] = qHTS RealTime-Glo MT Cell Viability Assay in HepG2 cells - 8 hour (AID 1224873); note: nearly all actives have a fitted effect of over 55% in size
Procedure, shortened: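 Real-time viability: cells seeded at 600 per well together with NanoLuc and cell-permeant prosubstrate, compounds added after 5 h incubation. Luminescence tracked at 0, 8, 16, 24, 32 and 40 h of exposure.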

[3] = A CellTox Green Cytotoxicity Assay to monitor cytotoxicity in HEK293 cells - 24 hour (AID 1224875); note: nearly all actives have a fitted effect of over 45% in size; note: potency is the fitted concentration of half-maximal effect
Procedure, shortened: (§2)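 Fluorescence from a DNA-binding dye excluded by viable cells was measured repeatedly in the same HEK293 wells (600 cells/well) during continuous compound exposure at 37 C. Each assay gives one read point: 0, 8, 16, 24, 32 or 40 h.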

[4] = A CellTox Green Cytotoxicity Assay to monitor cytotoxicity in HepG2 cells - 16 hour (AID 1224876); note: nearly all actives have a fitted effect of over 45% in size; note: potency is the fitted concentration of half-maximal effect
Procedure, shortened: (§3)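 Real-time cytotoxicity: fluorescence of a cell-impermeant cyanine dye binding DNA of dead HepG2 cells, measured repeatedly (0–40 h) during compound exposure at 37 C. Cells seeded 600/well with reagent, dosed after 5 h.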

[5] = A CellTox Green Cytotoxicity Assay to monitor cytotoxicity in HepG2 cells - 24 hour (AID 1224878); note: nearly all actives have a fitted effect of over 45% in size; note: potency is the fitted concentration of half-maximal effect
Procedure, shortened: as §3

[6] = A CellTox Green Cytotoxicity Assay to monitor cytotoxicity in HepG2 cells - 40 hour (AID 1224879); note: nearly all actives have a fitted effect of over 40% in size; note: potency is the fitted concentration of half-maximal effect
Procedure, shortened: as §3

[7] = qHTS RealTime-Glo MT Cell Viability Assay in HEK293 cells - 0 hour (AID 1224880); note: nearly all actives have a fitted effect of over 45% in size; note: potency is the fitted concentration of half-maximal effect
Procedure, shortened: (§4)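 Luminescence, which tracks viable cell number through reduction of the prosubstrate to a NanoLuc substrate, was read over continuous 37 C culture. Cells (600/well) were premixed with reagent and rested 5 h before 23 nL of compound in DMSO was pinned.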

[8] = A CellTox Green Cytotoxicity Assay to monitor cytotoxicity in HEK293 cells - 32 hour (AID 1224881); note: nearly all actives have a fitted effect of over 40% in size; note: potency is the fitted concentration of half-maximal effect
Procedure, shortened: as §2

[9] = A CellTox Green Cytotoxicity Assay to monitor cytotoxicity in HepG2 cells - 0 hour (AID 1224882); note: nearly all actives have a fitted effect of over 35% in size; note: potency is the fitted concentration of half-maximal effect
Procedure, shortened: as §3

[10] = A CellTox Green Cytotoxicity Assay to monitor cytotoxicity in HepG2 cells - 32 hour (AID 1224883); note: nearly all actives have a fitted effect of over 50% in size; note: potency is the fitted concentration of half-maximal effect
Procedure, shortened: as §3

[11] = A CellTox Green Cytotoxicity Assay to monitor cytotoxicity in HEK293 cells - 8 hour (AID 1224884); note: nearly all actives have a fitted effect of over 35% in size; note: potency is the fitted concentration of half-maximal effect
Procedure, shortened: as §2

[12] = qHTS RealTime-Glo MT Cell Viability Assay in HepG2 cells - 16 hour (AID 1224885); note: nearly all actives have a fitted effect of over 50% in size; note: potency is the fitted concentration of half-maximal effect
Procedure, shortened: (§5)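 Compound treatment began 5 h after plating HepG2 cells (600/well) with NanoLuc luciferase and prosubstrate. Plates stayed at 37 C for 40 h; luminescence was captured at six time points, 0 h through 40 h.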

[13] = qHTS RealTime-Glo MT Cell Viability Assay in HEK293 cells - 8 hour (AID 1224887); note: nearly all actives have a fitted effect of over 50% in size; note: potency is the fitted concentration of half-maximal effect
Procedure, shortened: as §4

[14] = A CellTox Green Cytotoxicity Assay to monitor cytotoxicity in HEK293 cells - 16 hour (AID 1224888); note: nearly all actives have a fitted effect of over 35% in size; note: potency is the fitted concentration of half-maximal effect
Procedure, shortened: as §2

[15] = qHTS RealTime-Glo MT Cell Viability Assay in HepG2 cells - 0 hour (AID 1224889); note: nearly all actives have a fitted effect of over 50% in size; note: potency is the fitted concentration of half-maximal effect
Procedure, shortened: as §5

[16] = A CellTox Green Cytotoxicity Assay to monitor cytotoxicity in HepG2 cells - 8 hour (AID 1224890); note: nearly all actives have a fitted effect of over 45% in size; note: potency is the fitted concentration of half-maximal effect
Procedure, shortened: as §3

[17] = qHTS assay to identify small molecule antagonists of the estrogen receptor alpha (ER-alpha) signaling pathway using the BG1 cell line in the presence of 0.1 nM 17-beta-estradiol - cell viability counter screen (AID 1259241); note: nearly all actives have a fitted effect of over 40% in size
Procedure, shortened: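 CellTiter-Fluor read (30 min, 37C) on ER-alpha/ERE-luc VM7Luc4E2 cells; 22 hr compound treatment; agonist 0.1 nM E2 final; same-well multiplex.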

[18] = qHTS RealTime-Glo MT Cell Viability Assay in HepG2 cells - 32 hour (AID 1224877); note: nearly all actives have a fitted effect of over 55% in size; note: potency is the fitted concentration of half-maximal effect
Procedure, shortened: as §5

[19] = qHTS RealTime-Glo MT Cell Viability Assay in HEK293 cells - 40 hour (AID 1224874); conditions: RealTime-Glo luminescence; max response: hits give low values; note: nearly all actives have a fitted effect of over 50% in size; note: potency is the fitted concentration of half-maximal effect
Procedure, shortened: as §4

[20] = qHTS RealTime-Glo MT Cell Viability Assay in HEK293 cells - 24 hour (AID 1224886); note: nearly all actives have a fitted effect of over 50% in size; note: potency is the fitted concentration of half-maximal effect
Procedure, shortened: as §1
% is set by controls: 0 for no effect and ±100 for the full control effect.

C=CC(=O)OCCC#N
inactive: Potency [1] | Potency [2] | Potency [3] | Potency [4] | Potency [5] | Potency [6] | Potency [7] | Potency [8] | Potency [9] | Potency [10] | Potency [11] | Potency [12] | Potency [13] | Potency [14] | Potency [15] | Potency [16] | Potency [17]

COc1ccc2sc(C(=O)Nc3nnn[nH]3)c(OC(C)C)c2c1
inactive: Potency [1] | Potency [2] | Potency [3] | Potency [4] | Potency [18] | Potency [5] | Potency [6] | Potency [7] | Potency [8] | Potency [9] | Potency [10] | Potency [11] | Potency [12] | Potency [13] | Potency [14] | Potency [15] | Potency [16] | Potency [17]

CCCN(CCc1cccs1)[C@H]1CCc2c(O)cccc2C1
active: Potency [1] 15.1 µM | Potency [19] 21.3 µM | Potency [6] 23.9 µM | Potency [10] 23.9 µM | Potency [20] 7.56 µM | Potency [13] 15.1 µM
inactive: Potency [2] | Potency [18] | Potency [7] | Potency [9] | Potency [11] | Potency [12] | Potency [15] | Potency [17]

CCOC(=O)C1=C(C)NC(C)=C(C(=O)OCC)C1c1ccccc1/C=C/C(=O)OC(C)(C)C
inactive: Potency [1] | Potency [3] | Potency [4] | Potency [5] | Potency [6] | Potency [8] | Potency [9] | Potency [10] | Potency [11] | Potency [20] | Potency [13] | Potency [14] | Potency [16] | Potency [17]
active: Potency [7] 3.79 µM | Potency [15] 3.38 µM

C[n+]1c2cc(N)ccc2cc2ccc(N)cc21 (tested in a mixture with another compound)
active: Potency [1] 21.3 µM | Potency [19] 4.77 µM | Potency [3] 23.9 µM | Potency [4] 23.9 µM | Potency [5] 21.3 µM | Potency [6] 21.3 µM | Potency [8] 23.9 µM | Potency [9] 23.9 µM | Potency [10] 21.3 µM | Potency [11] 23.9 µM | Potency [20] 9.52 µM | Potency [14] 23.9 µM | Potency [16] 23.9 µM
inactive: Potency [7] | Potency [15]

NC1(c2ccc(-c3nc4ccn5c(=O)[nH]nc5c4cc3-c3ccccc3)cc2)CCC1
active: Potency [1] 6.01 µM | Potency [19] 1.07 µM | Potency [6] 26.8 µM | Potency [10] 26.8 µM | Potency [12] 23.9 µM | Potency [20] 3.01 µM | Potency [13] 10.7 µM
inactive: Potency [7] | Potency [9] | Potency [15] | Potency [16]

CCN(CC)CCOc1ccc(C(O)(Cc2ccc(Cl)cc2)c2ccc(C)cc2)cc1 (stereo not given)
inactive: Potency [7] | Potency [9] | Potency [11] | Potency [17]
active: Potency [1] 21.3 µM | Potency [19] 10.7 µM | Potency [3] 23.9 µM | Potency [4] 23.9 µM | Potency [18] 19 µM | Potency [5] 21.3 µM | Potency [6] 15.1 µM | Potency [10] 15.1 µM | Potency [12] 23.9 µM | Potency [20] 19 µM | Potency [13] 21.3 µM

C=CC(=O)OCC(O)COc1ccccc1 (stereo not given)
inactive: Potency [1] | max response [19] 8.54% | Potency [3] | Potency [4] | Potency [5] | Potency [7] | Potency [9] | Potency [10] | Potency [20] | Potency [13] | Potency [14] | Potency [15] | Potency [16] | Potency [17]

CN(C)CCCN1c2ccccc2Sc2ccc(C(F)(F)F)cc21
active: Potency [1] 19 µM | Potency [19] 23.9 µM | Potency [4] 23.9 µM | Potency [5] 23.9 µM | Potency [6] 23.9 µM | Potency [10] 23.9 µM | Potency [20] 21.3 µM | Potency [13] 21.3 µM
inactive: Potency [9] | Potency [11] | Potency [14] | Potency [17]

Cc1cc2c(C(C)C)c(O)c(O)c(C=O)c2c(O)c1-c1c(C)cc2c(C(C)C)c(O)c(O)c(C=O)c2c1O
active: Potency [1] 19 µM | Potency [19] 8.49 µM | Potency [3] 19 µM | Potency [18] 21.3 µM | Potency [6] 26.8 µM | Potency [8] 21.3 µM | Potency [20] 10.7 µM | Potency [14] 16.9 µM
inactive: Potency [4] | Potency [7] | Potency [9] | Potency [15] | Potency [16] | Potency [17]

Clc1ccc(C(Cn2ccnc2)OCc2ccsc2Cl)c(Cl)c1 (stereo not given)
active: Potency [1] 15.1 µM | Potency [19] 16.9 µM | Potency [5] 21.3 µM | Potency [6] 23.9 µM | Potency [10] 23.9 µM | Potency [20] 15.1 µM
inactive: Potency [7] | Potency [11] | Potency [14] | Potency [15] | Potency [16] | Potency [17]

O=C1Nc2ccc(Cl)cc2[C@@](C#CC2CC2)(C(F)(F)F)O1
inactive: Potency [7] | Potency [9] | Potency [15] | Potency [17]
active: Potency [1] 21.3 µM | Potency [19] 23.9 µM | Potency [20] 23.9 µM | Potency [13] 23.9 µM

CC(C)(C)c1cc(/C=C2\SC(=N)NC2=O)cc(C(C)(C)C)c1O
inactive: Potency [7] | Potency [9] | Potency [11] | Potency [15] | Potency [17]
active: Potency [1] 43.6 µM | Potency [19] 49 µM | Potency [4] 43.6 µM | Potency [5] 43.6 µM | Potency [6] 43.6 µM | Potency [10] 43.6 µM | Potency [20] 49 µM | Potency [16] 49 µM

CN(C)c1ccc(N=Nc2ccccc2C(=O)O)cc1
inactive: Potency [1] | max response [19] 2% | Potency [3] | Potency [4] | Potency [5] | Potency [7] | Potency [8] | Potency [9] | Potency [10] | Potency [11] | Potency [20] | Potency [13] | Potency [14] | Potency [15] | Potency [16] | Potency [17]
